Assay results as given in ChEMBL document CHEMBL3988442, “University of Dundee, Small-Polar-MMV Screening Library” (2021).
Out of some 66,000 compounds screened, about 960 (1.5%) showed an effect of 50% or more. What follows is part of a selection rich in strong results, with near analogues and random picks from the rest.

System: Trypanosoma brucei
Test: Trypanosoma brucei 72 hour study
Format: functional, organism-based
Design: scale not given: in the data most compounds retested in dose-response had high values

| Compound | Percent Effect (30.3 µM, […]) [%] | Percent Effect (30 µM, 30.03 µM) [%] |
| --- | --- | --- |
| FC1(F)CCN(Cc2ccccn2)CC12CCN(c1cnccn1)C2.O=C(O)C(F)(F)F.O=C(O)C(F)(F)F.O=C(O)C(F)(F)F (stereo unspecified) | -80.37 | – |
| CN1CCCC[C@@H]2[C@H]1[C@@H](c1ccccc1)CCN2S(=O)(=O)N1CCCC1 | 98.76 | – |
| COCCNC(=O)c1cc2c(c3ccccc3n2C)n1C(=O)N(C)C | – | 28.71 |
| Cn1ncc(-c2cc(-c3cccc(O)c3)nc(N)c2C#N)c1C1CC1 | 47.44 | – |
| CCN1CCN2CCCN(S(=O)(=O)c3ccc(C)cc3C)C2C1=O (stereo unspecified) | 8.732 | – |
| CSc1ccc(-c2nc(CN3CCNCC3C)c(C)o2)cc1 (stereo unspecified) | 65.66 | – |
| Cc1nc(CN2CCCC(CCc3ccccc3C(F)(F)F)C2)co1 (stereo unspecified) | 52.02 | – |
| COCC1c2c(cnn2CC2CC2)CCN1Cc1cccs1.O=C(O)C(F)(F)F.O=C(O)C(F)(F)F (stereo unspecified) | – | -88.48 |
| CCN(CC)c1ccc(CNC(=O)N2CCC(C#N)CC2)cc1 | – | 36.77 |
| Fc1ccccc1CC1CCN(Cc2cscn2)CC1 | – | -2.509 |
| O=C(O)C(F)(F)F.c1cncc(N2CCC3(CCCN(c4ccncc4)C3)CC2)c1 | -3.759 | – |
| COc1cccc(Nc2nc(C3CCCNC3)c3sc(C)c(C)n23)c1.Cl (stereo unspecified) | 2.239 | – |
| Cl.c1cc(NCc2ccncc2)nc(C2CCCNC2)c1 (stereo unspecified) | -1.5 | – |
| Cc1cc(C)n(-c2nc(C(=O)NCCN3CCC(C)CC3)cs2)n1 | 41.67 | – |
| Cc1cc(C)c2cc(CNC3CCCCC3)c3nn(C)c(=O)n3c2c1 | 100.6 | – |
| CC(=O)N1CCN(Cc2ccc(F)cc2)CC2(CC(=O)N(C)C2)C1.O=C(O)C(F)(F)F (stereo unspecified) | -72.99 | – |
| Cc1cc(S(=O)(=O)N(CC(N)=O)CC(C)C)ccc1Br | 1.83 | – |
| CCc1cc(N2C[C@H](C3CC3)[C@@H](N)C2)nc(N2CCCC2)n1 | – | 72.1 |
| Cl.OC1(Cn2ccc3ncccc32)CCN(Cc2ccccc2F)CC1 | 12.85 | – |
| CCOc1ncccc1CNC(=O)Nc1ccc(N(C)C)nc1 | -10.18 | – |
| Cc1cc(NC(C)c2csc(C)n2)n2nc(C)c(C)c2n1 (stereo unspecified) | – | -27.53 |

| Compound | Percent Effect (30.3 µM, […]) [%] | Percent Effect (30 µM, 30.03 µM) [%] |
| --- | --- | --- |
| O=C1CCC2(CCN(Cc3cscn3)CC2)CN1[C@H]1CC[C@H](O)CC1 | – | -1.213 |
| CN(c1ncnc2ccccc12)C1CCCN(c2cccnn2)C1 (stereo unspecified) | -20.2 | – |
| CCN(CC)S(=O)(=O)c1ccc(CCC(=O)NCc2cc(C)on2)cc1 | -181.3 | – |
| COc1cc(OC)cc(C2NC(=O)CN2Cc2ccc(Br)cc2)c1 (stereo unspecified) | – | -25.05 |
| CO[C@@H]1CCN(Cc2cnn(C)c2)[C@@H]2CN(Cc3cccnc3)C[C@@H]21.O=C(O)C(F)(F)F.O=C(O)C(F)(F)F.O=C(O)C(F)(F)F | – | -0.5656 |
| Cc1ncc(C(=O)NCCOc2ccccc2F)c(C)n1 | – | -71.35 |
| O=C(O)C(F)(F)F.O=C(O)C(F)(F)F.O=C([C@H]1C[C@H]2OCC[C@H]2N(Cc2ccccc2F)C1)N1CCCCO1 | -61.9 | – |
| Cc1c[nH]nc1C1CCCN1Cc1ccncc1 (stereo unspecified) | -23.61 | – |
| O=C(O)C(F)(F)F.O=C([C@@H]1CCO[C@@H]2CCN(CC3CCOCC3)C[C@H]21)N1CCCO1 | – | -11.19 |
| Cc1ccc(CN2CCc3nnc(CN4CCCC4=O)n3CC2)o1.O=C(O)C(F)(F)F | 11.51 | – |
| CS(=O)(=O)N1CCO[C@@H]2CN(C(=O)N3CCOCC3)CC[C@@H]2C1 | -93.06 | – |
| CC(C)(N)C(=O)N1CCCC(C(=O)c2ccc(C(C)(C)C)cc2)C1 (stereo unspecified) | 89.7 | – |
| C[C@@H](N)C(=O)N1CC2(CCNCC2)c2cc(Cl)ccc21.Cl.Cl | 51.33 | – |
| CN(C)S(=O)(=O)c1ccc(-c2nc(C#N)c(NC(C)(C)C)o2)o1.Cl | – | 94.64 |
| O=C(O)C(F)(F)F.OCCN1CCOC2(CCCN(c3cccc(F)c3)C2)C1 (stereo unspecified) | – | 21.19 |
| CSCC[C@@H](CO)Nc1ccc(-c2nc(-c3ccccc3F)no2)cn1 | -25.91 | – |
| Cc1ccc(-c2nnc(CN3CC(n4cc(C)cn4)C3)o2)cc1 | – | -4.601 |
| CCNC(=O)c1cnc(Cc2ccc(F)cc2)s1 | – | 3.769 |
| CCCN1CCC(NC(=O)c2ccc(F)cc2I)CC1 | – | 80.53 |
| COc1ccc2c(c1)CN(c1nc(C)cc(C)n1)CC2 | 100.3 | – |
| NC(=O)CNC(=O)c1ccc(CNCc2ccc(F)cc2F)cc1 | – | -29.88 |

| Compound | Percent Effect (30.3 µM, […]) [%] | Percent Effect (30 µM, 30.03 µM) [%] |
| --- | --- | --- |
| CN1CCN(c2ncnc3c2CCN(S(=O)(=O)C2CC2)CC3)CC1.O=C(O)C(F)(F)F | -13.78 | – |
| CN(C)[C@@H]1CN(Cc2ccccc2O)C[C@H]1c1cn(C)c2ccccc12.Cl | 100 | – |
| CC(C)CC(=O)N1CC(=O)c2sc(Nc3ccc(F)cc3)nc2C1 | -26.14 | – |
| COc1ccc(OCCc2sc(C3(O)CCCNCC3)nc2C)cc1.Cl (stereo unspecified) | 34.01 | – |
| CS(=O)(=O)N1CCO[C@H]2[C@@H](Oc3ncccc3F)CC[C@@H]21.O=C(O)C(F)(F)F | 12.73 | – |
| CN(C)CC1(O)CCN(C(=O)Cc2ccc(Cl)c(Cl)c2)C1 (stereo unspecified) | – | -2.195 |
| CC1=CC[C@@H]2CN(C(=O)c3ccc(-c4nnn(C)n4)cc3)C[C@@H]2C1 | – | 59.61 |
| Cc1nccc(N[C@H]2CN(C(=O)CN3CCCC3=O)C[C@@H]2C(C)C)n1 | – | -19.05 |
| O=C(NCCc1cccs1)[C@H]1CO[C@H]2CCN(C3CCC3)C[C@H]2C1.O=C(O)C(F)(F)F | -77.19 | – |
| CN1CCN(C(=O)C2CCCN(c3cccnn3)C2)CC1 (stereo unspecified) | 101 | – |
| CN1CC[C@]2(CN(CC3CCOCC3)C[C@H]2c2ccccc2)C1=O.O=C(O)C(F)(F)F | -1.885 | – |
| COc1ccc(CN(Cc2c[nH]cn2)CC2CCCO2)c(OC)c1.O=C(O)CC(O)(CC(=O)O)C(=O)O (stereo unspecified) | 4.059 | – |
| COc1ccc(CNc2ncc(-c3cc(C)no3)c(C(C)C)n2)cc1 | 46.49 | – |
| CS(=O)(=O)N1CC2(CCN(C(=O)c3ccncc3)CC2)c2ccccc21.O=C(O)C(F)(F)F | -14.55 | – |
| Cc1nc(CCNC(=O)C(N)c2c(C)n[nH]c2C)sc1C (stereo unspecified) | -1.575 | – |
| COCC1CN(Cc2ccoc2)Cc2nn(C)cc21.O=C(O)C(F)(F)F (stereo unspecified) | – | 26.18 |
| O=C(N[C@H]1CC[C@@]2(CCC(=O)N2CC2CC2)CC1)c1cnccn1 | -8.587 | – |
| c1ncn(CC2CCCN(Cc3noc(C4CC4)n3)C2)n1 (stereo unspecified) | -10.36 | – |
| Fc1cccc(-c2nccnc2C2CCCNC2)c1 (stereo unspecified) | -21.91 | – |
